Test results published in PubChem BioAssay.
Activity calls are given as the source filed them.

Tests used:
[1] = small molecules captured by biotinylated probe aFSTL3 – biochemical, small-molecule microarray, fluorescence 635/667, stem cell growth factor project, primary screen (AID 1064); conditions: higher = more signal;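 note: measures binding of the biotinylated anti-FSTL3 antibody to printed compounds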
[2] = binders from COS7 lysate, DM2A8 probe, primary screen, torsin A project, cell lysate, small-molecule microarray, fluorescence 635/667 (AID 1065); conditions: higher = more signal, COS7 lysate expressing mutant human TOR1A
[3] = small molecules captured by biotinylated probe aFGF2 – biochemical, small-molecule microarray, fluorescence 635/667, stem cell growth factor project, primary screen (AID 1067); conditions: higher = more signal;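 note: measures binding of biotinylated aFGF2 protein to printed compounds on slides; z-score merges feature fluorescence and signal-to-noise across triplicate slides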
[4] = small molecules captured by biotinylated probe aFGF10 – biochemical, small-molecule microarray, fluorescence 635/667, stem cell growth factor project, primary screen (AID 1071); conditions: higher = more signal;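 note: score merges 667 nm spot intensity and signal to noise from triplicate slides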
[5] = molecular target: Neurogenic locus notch homolog protein 2 (Homo sapiens) (UniProt Q04721); test: small molecules binding Notch2 protein – biochemical, small-molecule microarray, 635 nm fluorescence, stem cell growth factors, primary screen (AID 1073); conditions: higher = more signal
[6] = molecular target: Pro-neuregulin-1, membrane-bound isoform (Homo sapiens) (UniProt Q02297); test: small molecules binding neuregulin-1 protein – biochemical, small-molecule microarray, fluorescence 635/667, psychiatric disease protein project, primary screen (AID 1075); conditions: NRG1 binding, 635 nm fluorescence, higher = more signal;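 note: score combines 667 nm spot fluorescence with signal to noise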
[7] = tested on: Neuregulin-1 EGF-like domain; test: small molecules binding NRG1 EGF domain – biochemical, small-molecule microarray, 635 nm fluorescence, primary screen (AID 1081); conditions: higher = more signal;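 note: binding of the protein to compounds printed on small-molecule microarray slides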
[8] = FRG1 expression reporter modulators in myotubes – cell-based, C2C12 myotubes, firefly/Renilla luciferase, luminescence, FRG1 inhibition for FSHD, primary screen (AID 1084); conditions: FRG1 promoter luciferase, higher = more signal, called active from +8 up or from −8 down
[9] = small molecules captured by biotinylated probe aFST – biochemical, small-molecule microarray, fluorescence 635/667, stem cell growth factor project, primary screen (AID 1086); conditions: higher = more signal;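 note: score merges 667 nm fluorescence with signal-to-noise of each printed compound spot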
[10] = binders of probe aHhip on microarray, primary screen, stem cell growth factor project, biochemical, small-molecule microarray, fluorescence 635/667 (AID 1087); conditions: higher = more signal;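 note: score merges spot fluorescence at 667nm with spot signal to noise ratio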
[11] = tested on: PRMT1 (protein arginine N-methyltransferase 1); test: small molecules binding arginine methyltransferase PRMT1 – biochemical, small-molecule microarray, 635 nm fluorescence, primary screen (AID 1088); conditions: higher = more signal;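 note: binding of Prmt1 protein to compounds spotted on small-molecule microarray slides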
[12] = growth effects on S. cerevisiae YJM789 – YJM789 clinical isolate, OD600, 24 h, basal, primary screen (AID 1089); conditions: higher = more signal, called active from +8 up or from −8 down;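 note: growth of clinical yeast isolate S. cerevisiae YJM 789 seeded 1000 cells per well; test concentration not given here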
[13] = S. pombe growth modifiers, basal conditions – strain 972, OD600, 24 h, no modulator, primary screen (AID 1090);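 note: basal condition with compound alone and no growth modifier present; test concentration not given here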; conditions: S. pombe 972 growth, higher = more signal, called active from +8 up or from −8 down
[14] = budding yeast growth modifiers under rapamycin – strain BY4716, OD600, 96 h, primary screen (AID 1091); note: test concentration not given here; conditions: S. cerevisiae BY4716 + rapamycin, higher = more signal, called active from +8 up or from −8 down
[15] = molecular target: Torsin-1A-interacting protein 2 (Homo sapiens) (UniProt Q8NFQ8); test: small molecules binding lysate-expressed LULL1 – cell lysate, human LULL1 lysate, 635/667 nm fluorescence, primary screen (AID 1092); conditions: small-molecule microarray, hLULL1 lysate binding, 635 nm fluorescence; higher = more signal;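 note: probe is lysate of COS7 cells overexpressing human LULL1; score merges per-feature 667 nm fluorescence with signal-to-noise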
[16] = optical density change of DRC41 E. coli – strain DRC41, OD650, 24 h, E. coli filamentation project, primary screen (AID 1093);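 note: MC1000 strain lacking acrAB efflux and sulA so SOS filamentation is blocked; test concentration not given here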; conditions: E. coli DRC41 growth, higher = more signal, called active from +8 up or from −8 down
[17] = probe aLefty2 binding to arrayed compounds – biochemical, biotinylated probe, 635/667 nm fluorescence, primary screen (AID 1094); conditions: small-molecule microarray, higher = more signal;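 note: score merges spot fluorescence near 667 nm with spot signal-to-noise ratio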
[18] = tested on: Noggin (protein binding on small-molecule microarray); test: small molecules binding Noggin protein – biochemical, 635/667 nm fluorescence, primary screen (AID 1095); conditions: 635 nm fluorescence, higher = more signal;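 note: score merges 667 nm feature fluorescence with signal to noise over triplicate slides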
[19] = molecular target: Neurogenic locus notch homolog protein 3 (Homo sapiens) (UniProt Q9UM47); test: small molecules binding NOTCH3 protein – biochemical, 635/667 nm fluorescence, primary screen (AID 1096); conditions: small-molecule microarray, 635 nm fluorescence, higher = more signal
[20] = probe aEGFR binding to arrayed compounds – biochemical, biotinylated probe, 635/667 nm fluorescence, primary screen (AID 1097); conditions: small-molecule microarray, higher = more signal;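 note: probe is a biotinylated anti-EGFR antibody binding compounds printed on slides; score combines fluorescence near 667 nm and signal to noise of each spot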

Sequence of Torsin-1A-interacting protein 2 (Homo sapiens) (Q8NFQ8 whole entry, looked up): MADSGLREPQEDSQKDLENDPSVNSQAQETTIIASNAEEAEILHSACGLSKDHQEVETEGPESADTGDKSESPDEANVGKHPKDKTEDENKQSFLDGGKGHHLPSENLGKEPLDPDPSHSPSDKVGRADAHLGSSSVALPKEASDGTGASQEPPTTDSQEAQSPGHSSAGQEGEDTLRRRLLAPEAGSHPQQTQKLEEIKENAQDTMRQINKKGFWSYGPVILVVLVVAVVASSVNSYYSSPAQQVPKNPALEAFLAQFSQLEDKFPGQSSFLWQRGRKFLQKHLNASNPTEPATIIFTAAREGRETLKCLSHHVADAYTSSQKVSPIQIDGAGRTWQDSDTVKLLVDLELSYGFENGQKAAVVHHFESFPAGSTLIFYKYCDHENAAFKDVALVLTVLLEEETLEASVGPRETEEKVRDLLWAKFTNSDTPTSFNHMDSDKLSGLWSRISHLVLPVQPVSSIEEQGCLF
Sequence of Pro-neuregulin-1, membrane-bound isoform (Homo sapiens) (Q02297 whole entry, looked up, the tested form may be a part, canonical isoform): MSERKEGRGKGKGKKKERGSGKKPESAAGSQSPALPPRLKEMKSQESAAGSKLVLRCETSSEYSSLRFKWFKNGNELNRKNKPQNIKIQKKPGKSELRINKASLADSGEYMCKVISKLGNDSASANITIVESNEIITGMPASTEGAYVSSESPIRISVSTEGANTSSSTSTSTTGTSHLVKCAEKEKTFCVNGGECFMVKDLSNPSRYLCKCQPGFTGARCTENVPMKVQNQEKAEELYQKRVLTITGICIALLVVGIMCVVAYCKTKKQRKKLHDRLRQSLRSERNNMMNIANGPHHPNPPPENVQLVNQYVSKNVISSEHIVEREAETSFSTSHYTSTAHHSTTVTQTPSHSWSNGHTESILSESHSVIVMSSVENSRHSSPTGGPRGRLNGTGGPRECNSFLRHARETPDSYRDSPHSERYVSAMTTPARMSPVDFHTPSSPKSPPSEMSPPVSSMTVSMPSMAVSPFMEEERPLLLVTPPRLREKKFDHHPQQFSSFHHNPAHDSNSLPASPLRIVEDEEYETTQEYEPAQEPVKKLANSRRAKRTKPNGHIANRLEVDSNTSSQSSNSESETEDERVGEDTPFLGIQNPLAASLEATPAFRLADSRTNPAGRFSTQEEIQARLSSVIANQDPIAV
Sequence of Neurogenic locus notch homolog protein 3 (Homo sapiens) (Q9UM47 whole entry, looked up): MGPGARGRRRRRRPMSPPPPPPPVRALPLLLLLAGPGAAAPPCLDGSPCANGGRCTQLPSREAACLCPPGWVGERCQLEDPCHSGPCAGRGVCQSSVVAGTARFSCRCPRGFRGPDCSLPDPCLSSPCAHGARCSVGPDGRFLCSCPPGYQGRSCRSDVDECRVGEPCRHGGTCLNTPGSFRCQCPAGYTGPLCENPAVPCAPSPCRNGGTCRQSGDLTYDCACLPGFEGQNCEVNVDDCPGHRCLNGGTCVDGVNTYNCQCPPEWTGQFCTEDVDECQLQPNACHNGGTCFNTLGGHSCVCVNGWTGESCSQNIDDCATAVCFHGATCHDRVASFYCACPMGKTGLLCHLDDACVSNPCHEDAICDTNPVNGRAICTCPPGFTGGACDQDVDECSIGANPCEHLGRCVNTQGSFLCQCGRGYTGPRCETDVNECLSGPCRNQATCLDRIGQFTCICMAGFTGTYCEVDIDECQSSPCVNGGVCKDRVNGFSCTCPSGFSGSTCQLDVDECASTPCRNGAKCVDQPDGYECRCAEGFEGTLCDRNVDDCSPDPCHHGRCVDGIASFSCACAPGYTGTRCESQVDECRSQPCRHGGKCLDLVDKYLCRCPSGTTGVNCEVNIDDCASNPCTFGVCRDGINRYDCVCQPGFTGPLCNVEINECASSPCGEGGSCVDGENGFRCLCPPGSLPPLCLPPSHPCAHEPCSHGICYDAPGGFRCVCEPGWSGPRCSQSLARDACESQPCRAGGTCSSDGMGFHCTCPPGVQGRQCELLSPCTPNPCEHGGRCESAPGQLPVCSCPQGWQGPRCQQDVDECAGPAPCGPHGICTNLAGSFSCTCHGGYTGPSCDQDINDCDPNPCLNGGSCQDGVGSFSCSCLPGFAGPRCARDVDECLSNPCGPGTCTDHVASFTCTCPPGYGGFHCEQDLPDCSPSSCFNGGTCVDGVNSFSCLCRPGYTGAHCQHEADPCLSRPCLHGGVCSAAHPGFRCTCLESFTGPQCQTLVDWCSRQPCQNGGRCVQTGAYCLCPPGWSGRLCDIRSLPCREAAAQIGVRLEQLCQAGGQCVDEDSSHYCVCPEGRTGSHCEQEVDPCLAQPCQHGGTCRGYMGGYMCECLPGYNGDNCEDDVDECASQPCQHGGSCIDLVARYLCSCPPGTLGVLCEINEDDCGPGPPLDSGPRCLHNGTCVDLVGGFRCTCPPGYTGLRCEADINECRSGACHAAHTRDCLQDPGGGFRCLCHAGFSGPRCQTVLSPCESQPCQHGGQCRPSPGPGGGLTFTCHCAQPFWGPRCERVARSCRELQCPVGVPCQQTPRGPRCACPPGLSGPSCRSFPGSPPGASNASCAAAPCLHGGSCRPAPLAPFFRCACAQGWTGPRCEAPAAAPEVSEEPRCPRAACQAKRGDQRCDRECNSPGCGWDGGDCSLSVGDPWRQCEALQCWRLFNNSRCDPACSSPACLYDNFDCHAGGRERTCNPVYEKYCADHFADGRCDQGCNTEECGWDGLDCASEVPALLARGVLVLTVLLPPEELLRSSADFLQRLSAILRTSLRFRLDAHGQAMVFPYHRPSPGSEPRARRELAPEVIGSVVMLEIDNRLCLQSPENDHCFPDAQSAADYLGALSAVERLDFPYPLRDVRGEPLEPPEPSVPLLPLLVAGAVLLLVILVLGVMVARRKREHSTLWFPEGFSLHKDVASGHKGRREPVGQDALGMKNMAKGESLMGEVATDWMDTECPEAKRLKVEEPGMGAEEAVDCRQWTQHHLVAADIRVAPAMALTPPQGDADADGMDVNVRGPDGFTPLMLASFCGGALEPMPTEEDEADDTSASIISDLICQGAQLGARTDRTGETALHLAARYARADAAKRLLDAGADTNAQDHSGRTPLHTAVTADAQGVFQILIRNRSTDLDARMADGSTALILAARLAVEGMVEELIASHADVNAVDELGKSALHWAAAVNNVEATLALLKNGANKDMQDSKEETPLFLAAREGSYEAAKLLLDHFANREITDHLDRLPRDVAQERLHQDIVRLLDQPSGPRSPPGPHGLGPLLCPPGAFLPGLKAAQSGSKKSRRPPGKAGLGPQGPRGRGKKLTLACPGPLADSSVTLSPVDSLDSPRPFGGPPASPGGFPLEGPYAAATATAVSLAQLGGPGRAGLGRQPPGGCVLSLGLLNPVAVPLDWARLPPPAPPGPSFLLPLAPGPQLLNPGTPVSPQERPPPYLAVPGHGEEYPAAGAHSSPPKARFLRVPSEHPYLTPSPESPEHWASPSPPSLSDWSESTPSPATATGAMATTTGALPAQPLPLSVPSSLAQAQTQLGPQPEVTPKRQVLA

| SMILES | composite z-score [1] | composite z-score [2] | composite z-score [3] | composite z-score [4] | composite z-score [5] | composite z-score [6] | composite z-score [7] | z-score [8] | composite z-score [9] | composite z-score [10] | composite z-score [11] | z-score [12] | z-score [13] | z-score [14] | composite z-score [15] | z-score [16] | composite z-score [17] | composite z-score [18] | composite z-score [19] | composite z-score [20] |
| --- | --- | --- | --- | --- | --- | --- | --- | --- | --- | --- | --- | --- | --- | --- | --- | --- | --- | --- | --- | --- |
| COCCOC(=O)N1C(=O)[C@@]2(c3ccccc31)[C@H](c1ccc(O)cc1)N1[C@H](c3ccccc3)[C@H](c3ccccc3)OC(=O)[C@H]1[C@@H]2C(=O)NC[C@H](O)c1ccccc1 | 0.0147 | 0.702 | -0.0702 | 0.157 | 0.187 | 1.8 | 1.26 | -0.567 (inactive) | 0.118 | 0.0093 | 1.51 | 0.385 (inactive) | -0.238 (inactive) | 2.73 (inactive) | 2.98 | 0.505 (inactive) | -0.23 | 0.399 | 0.669 | -0.165 |
| CCOc1cc(C(O)C2C=CC3C(=O)N(c4ccccc4)C(=O)C3N2Nc2ccccc2)ccc1O (stereo not given) | 0.259 | 0.107 | 0.252 | 1.03 | 0.66 | 1.8 | 1.2 | 0.893 (inactive) | 0.771 | -0.189 | 0.408 | 0.881 (inactive) | -0.692 (inactive) | 1.2 (inactive) | 3.52 | 0.374 (inactive) | -0.0371 | -0.419 | 0.498 | 0.0192 |
| CC(C)(C)OC(=O)CC[C@]1(C(=O)NCC(O)CO)COC(c2ccc(OCCCO)cc2)=N1 (stereo not given in full) | 0.139 | -0.382 | -0.0551 | -0.0211 | 1.13 | 1.97 | 1.21 | 0.555 (inactive) | 1.24 | -0.0645 | 0.281 | 0.65 (inactive) | 1 (inactive) | 0.977 (inactive) | 3.71 | -0.0576 (inactive) | -0.12 | -0.579 | -0.0234 | 0.0287 |
| C[N+](C)(C)CCCCNC(=O)[C@H]1C[C@H]2C(=O)N[C@@H](Cc3ccccc3)C(=O)N2[C@H]1c1ccc(O)cc1 | 0.288 | 0.504 | -0.074 | 0.0806 | -0.601 | -0.158 | 1.22 | 0.605 (inactive) | -0.0662 | -0.0645 | 0.684 | 1.1 (inactive) | -0.0797 (inactive) | -1.15 (inactive) | -0.114 | 0.282 (inactive) | -0.108 | 1.69 | 0.471 | -0.112 |
| C=CCOC(=O)[C@H]1[C@@H]2C(=O)O[C@@H](c3ccccc3)[C@@H](c3ccccc3)N2[C@@H](c2ccc(OCCOC(=O)[C@H]3C[C@H]4C(=O)N[C@@H](CC(C)C)C(=O)N4[C@H]3c3ccc(O)cc3)cc2)[C@]12C(=O)Nc1ccc(I)cc12 | -0.921 | 1.1 | -0.0355 | 0.69 | 0.82 | 0.731 | 1.34 | 1.11 (inactive) | -0.742 | -0.263 | 1.54 | 1 (inactive) | -1.4 (inactive) | 0.333 (inactive) | 2.62 | -1.13 (inactive) | -0.282 | 1.67 | 1.12 | 0.0423 |
| C=CCOC(=O)[C@H]1[C@@H]2C(=O)O[C@@H](c3ccccc3)[C@@H](c3ccccc3)N2[C@@H](c2ccc(OCCOC(=O)[C@H]3C[C@H]4C(=O)N5CCC[C@H]5C(=O)N4[C@H]3c3ccc(O)cc3)cc2)[C@]12C(=O)Nc1ccc(I)cc12 | 2.15 | 2.13 | 0.555 | 0.791 | 1.71 | 2.72 | 1.44 | -0.269 (inactive) | 2.72 | 2.39 | 1.53 | -0.324 (inactive) | -1.65 (inactive) | 0.0891 (inactive) | 3.64 | 1.07 (inactive) | 1.46 | 2 | 1.05 | 0.993 |
| CN1C(=O)C2C=CC(C(O)c3ccc(I)cc3)N(N3CCCCC3)C2C1=O (stereo not given) | 0.151 | 0.235 | 0.0671 | 1.09 | 1.71 | 1.73 | 1.27 | 1.14 (inactive) | 1.4 | -0.0346 | 1.55 | 0.276 (inactive) | -1.13 (inactive) | -0.0412 (inactive) | 3.36 | -1.74 (inactive) | 0.583 | 0.282 | 1.04 | 0.0747 |
| O=C1[C@H]2C=C(Br)[C@H](C[C@@H]2c2ccccc2)[C@@]12CO2 | -0.357 | 0.324 | -0.0265 | 0.328 | 0.299 | -0.406 | 0.57 | 1.36 (inactive) | 0.0322 | -0.0645 | 0.366 | -0.703 (inactive) | -14.7 (active) | -0.973 (inactive) | 0.328 | -0.779 (inactive) | -0.172 | 1.36 | 0.412 | -0.156 |
| CCOC(=O)[C@H]1C/C=C/C[C@H](C(=O)OCC)C(=O)O[C@H]2[C@@H](OC)O[C@H](CO)[C@@H](OC(=O)Nc3cccc(F)c3)[C@@H]2OC1=O | -0.621 | -0.125 | -0.0766 | 0.39 | 0.196 | 1.21 | 1.15 | 0.15 (inactive) | 0.0218 | -0.444 | 1.11 | 1.52 (inactive) | 0.268 (inactive) | 22.2 (active) | 2.94 | -0.168 (inactive) | -0.162 | 0.719 | 1.02 | -0.2 |
| CN1C(=O)C2C=CC(C(O)C3CCCCC3)N(Nc3ccc([N+](=O)[O-])cc3[N+](=O)[O-])C2C1=O (stereo not given) | 0.0318 | 0.548 | 0.0331 | 0.752 | 1.6 | 1.59 | 1.32 | 0.358 (inactive) | 1.51 | 0.236 | 1.52 | 0.492 (inactive) | 1.19 (inactive) | 0.68 (inactive) | 3.24 | -0.632 (inactive) | 0.191 | 0.219 | 1.03 | 0.0624 |
